Results from PubChem BioAssay AID493175 (National Center for Advancing Translational Sciences (NCATS), 2011).
Results filed as inconclusive are left out. A number with no mark means an inactive call. The source made the active and inactive calls. Calls come from the whole dose curve; as a rule, active = well fitted curve in the direction sought with a large enough effect; inconclusive = small, poorly fitted or top-dose-only effect, or another doubt; inactive = no such curve, though single readings can be large or run the other way.

What follows are compounds tested against Luciferin 4-monooxygenase (Photinus pyralis) (UniProt P08659) (assay: miR-21 counterscreen using purified firefly luciferase). Conditions: purified P. pyralis luciferase, luminescence; series mostly up to 57.5 µM.
Excerpt: MLPCN Grant: 1 R21 NS059478-01 Assay Provider: Qihong Huang, The Wistar Institute NCGC Assay Overview: MicroRNAs (miRNAs) are endogenously encoded small (~20-25 nucleotides), nonprotein-coding RNAs that are involved in post-transcriptional repression of target messenger RNAs (mRNAs) (Le and Hannon, 2004). Estimated to be involved in the regulation of 30% of all protein-coding mRNAs (Filipowicz et al., 2008), miRNAs play a significant role in many biological processes including cellular differentiation and tissue development (Ghildiyal and Zamore, 2009). […] Compounds active in the miR-21 FLuc assay were clustered using Leadscope and active chemical series were prioritized based on chemical properties, potential for medicinal chemistry optimization, and SAR. Within each chemical series, representative compounds were re-acquired to test for activity in a secondary assay based on the quality of their CRC, efficacy, and potency. This secondary assay to determine if compounds active in the miR-21 FLuc assay were just luciferase inhibitors. Compounds found active in both the miR-21 FLuc and purified FLuc assays are considered as false positives. Keywords: NIH Roadmap, MLPCN, MLSMR, qHTS, miR-21, firefly luciferase, FLuc, miRNA.
NCGC Assay Protocol Summary: Reagents: 50mM Tris acetate, pH 7.5; 10mM Mg acetate; 10uM D-luciferin (Sigma #L9504); 10uM ATP; 0.01% Tween-20; 0.05% BSA; 10nM P. pyralis luciferase (Sigma #L9506) Control compounds used were two known firefly luciferase inhibitors (compounds (2) and (5) in Auld et al., 2010), and DMSO. Assay Summary: Three microliters containing firefly luciferase substrates in buffer (final concentrations: 50mM Tris acetate, pH 7.5, 10mM Mg acetate, 0.01% Tween-20, 0.05% BSA, 10uM D-luciferin, and 10uM ATP) are dispensed into each well of a Greiner white, solid-bottom 1536-well format plate using a flying reagent dispenser (FRD). These assay plates were then treated with 23nL of compound or DMSO using a Kalypsys pin tool, which allows for delivery of a 6-point interplate titration of each compound to the assay plate (quantitative HTS), with a final compound concentrations ranging from approximately 60 µM to 7pM. One microliter of firefly luciferase in […] Tris-acetate buffer was then delivered by FRD to each well for a final enzyme concentration of 10nM. Luciferase activity was then measured using a ViewLux CCD imager (PerkinElmer), with an average exposure time of 2-30 seconds (2X binning, medium/high gain).

Chain of Luciferin 4-monooxygenase (Photinus pyralis) (P08659 whole entry, looked up): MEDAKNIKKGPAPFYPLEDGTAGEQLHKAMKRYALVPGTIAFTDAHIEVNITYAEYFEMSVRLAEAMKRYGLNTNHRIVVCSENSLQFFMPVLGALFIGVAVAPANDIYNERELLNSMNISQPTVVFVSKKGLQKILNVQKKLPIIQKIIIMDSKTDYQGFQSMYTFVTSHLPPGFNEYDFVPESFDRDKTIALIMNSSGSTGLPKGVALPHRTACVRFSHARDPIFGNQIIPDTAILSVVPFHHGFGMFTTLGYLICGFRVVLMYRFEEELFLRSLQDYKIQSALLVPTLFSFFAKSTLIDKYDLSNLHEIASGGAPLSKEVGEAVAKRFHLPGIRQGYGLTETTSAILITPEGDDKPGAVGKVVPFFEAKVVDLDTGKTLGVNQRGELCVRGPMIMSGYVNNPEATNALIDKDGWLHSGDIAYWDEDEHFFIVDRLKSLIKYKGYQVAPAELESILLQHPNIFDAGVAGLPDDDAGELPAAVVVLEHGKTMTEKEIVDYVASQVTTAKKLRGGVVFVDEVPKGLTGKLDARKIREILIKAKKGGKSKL

Compound	outcome	activity change, negative = inhibition
CC(=O)Nc1nc2c(C)cc(NC(=O)C3CCCCC3)cc2s1	inactive	
COc1cc(Cl)c(C)cc1Nc1c2c(nc3ccccc13)CCC2	inactive	
COc1ccc(NCc2cccn2-c2nnc(N3CCC(C)CC3)s2)c(OC)c1	inactive	
Cc1cccc(-c2nsc(SCC(=O)Nc3ccc4c(c3)OCO4)n2)c1	inactive	
COc1ccc(OCC(=O)Nc2ccc(-c3nc4cc(Cl)ccc4o3)cc2)cc1	inactive	
Cc1ccc(-n2nnc(-c3nc(-c4cccs4)no3)c2N)cc1C	inactive	
CCc1ccc2oc(C(=O)Nc3nonc3CC)c(C)c2c1	inactive	
COCC(=O)Nc1c(C(=O)Nc2ccc3c(c2)OCCO3)oc2ccccc12	inactive	
O=C(Nc1ccc(-c2nc3ccccc3[nH]2)cc1)c1ccc2c(c1)OCO2	inactive	
Cc1c(-c2nnc(SCC(=O)Nc3ccccc3F)o2)nnn1-c1ccc(F)cc1	inactive	
Cc1cccc(-n2nnc(-c3nc(-c4cccs4)no3)c2N)c1	inactive	
COc1ccc(NC(=O)CSc2nc(SC)ns2)c(OC)c1	inactive	
O=S(=O)(c1ccc(F)cc1)n1ccc(-c2cnc(-c3ccccc3)s2)n1	inactive	
Cc1ccc(SCC(=O)Nc2ccc3oc(-c4ccc(F)cc4)nc3c2)cc1	inactive	
CC(C)(C)C1CCc2nc(NC(=O)Cc3cn4ccsc4n3)sc2C1 (stereo not given)		0.54% [at 2.3 µM]
Cc1cc(C)cc(NC(=O)CSc2nnc(-c3ccccc3C)o2)c1	inactive	
Cn1c(=O)[nH]c2cc(-c3noc(-c4ccc(F)cc4)n3)ccc21	inactive	
Cc1ccc(C)c(Nc2nc3nonc3nc2Nc2cccc(C)c2C)c1	inactive	
COc1ccc(CNc2n[nH]c(-c3ccco3)n2)cc1OC	inactive	
COc1ccccc1Nc1nn2c(=O)c3ccc(C(=O)NCc4cccs4)cc3nc2s1	inactive	

Compound	outcome	activity change, negative = inhibition
COc1ccc(C(=O)Nc2nnc(C(C)C)s2)cc1OC	inactive	
CCS(=O)(=O)n1nc(-c2ccccc2)nc1NCc1ccco1	inactive	
O=C(c1ccc(Cl)cc1)n1nc(-c2ccccc2)nc1NCc1ccco1	inactive	
CCS(=O)(=O)c1ncc(Cl)c(C(=O)N(Cc2ccccc2)c2ccc(OC)cc2)n1	inactive	
COc1ccc(NC(=O)c2ncn(-c3ccccc3)n2)cc1Cl	inactive	
O=C(CSc1nnc(-c2cccnc2)o1)Nc1cccc(Cl)c1	inactive	
COc1cc(-c2nc3cnccn3c2Nc2ccc(C(C)C)cc2)ccc1O	inactive	
Cc1cc(C)cc(NC(=O)CSc2nnc(CNC(=O)c3ccco3)o2)c1	inactive	
Cc1cccc(-c2nnc(SCC(=O)Nc3ccc(C)c(C)c3)o2)c1	inactive	
COc1ccc(OCC(=O)Nc2ccc(-c3nc4cc(C)c(C)cc4o3)cc2)cc1	inactive	
c1ccc(C2=Nn3c(nnc3-c3cc(-c4ccccc4)n[nH]3)SC2)cc1		-18.1% [at 2.3 µM]
CC(C)(C)c1ccc(NC(=O)CSc2nnc(-c3n[nH]c4ccccc34)o2)cc1	inactive	
Fc1cccc(Cl)c1CSc1nnc2ccccn12	inactive	
CS(=O)(=O)c1ncc(Cl)c(C(=O)Nc2ccc3ccccc3c2)n1	inactive	
CCS(=O)(=O)c1ncc(Cl)c(C(=O)N2CCN(c3cccc(Cl)c3)CC2)n1	inactive	
CC(C)COc1ccc(C(=O)Nc2cc(-c3ccccc3)no2)cc1	inactive	
CC(=O)c1cnc2nc(SCc3ccccc3)nn2c1C	inactive	
CCC(Oc1ccccc1F)C(=O)N1CCC(c2nc3ccccc3s2)CC1 (stereo not given)	inactive	
COc1ccccc1Nc1nn2c(=O)c3ccc(C(=O)NCCc4ccccc4)cc3nc2s1	inactive	
COc1ccc(-c2nc(SCc3ccccc3)n(S(C)(=O)=O)n2)cc1	inactive	
